Measured values: PubChem BioAssay (EPA / NIEHS)
Calls of active or inactive are those of the source. How the source made its calls: active means hit-call score of the fitted dose curve at least 0.9, where 1 is the maximum; inactive means score below 0.9.

Tests used:
Conditions in all cases: mRNA level, 48 h; actives raise or lower the signal
[1] = read-out: growth arrest and DNA damage 45 (GADD45A), GADD45A (gene 1647); assay: LTEA_HepaRG_GADD45A: Life Technologies and Expression Analysis (LTEA) Assay for growth arrest and DNA damage 45 (GADD45A) using HepaRG (AID 2283458)
In short: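 Differentiated HepaRG cells exposed 48 h in serum-free induction medium to 8 concentrations, top 100 uM in half-log steps, 0.5% DMSO. GADD45A mRNA quantified by qRT-PCR, normalized to ACTB, GAPDH and POLR2A; bidirectional fit versus DMSO.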

[2] = read-out: Forkhead box O3 (FOXO3), FOXO3 (gene 2309); assay: LTEA_HepaRG_FOXO3: Life Technologies and Expression Analysis (LTEA) Assay for Forkhead box O3 (FOXO3) using HepaRG (AID 2283459)
In short: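 Differentiated human HepaRG cells, 48 h post-plating, exposed in duplicate for 48 h in serum-free induction medium; 8-point half-log series from 100 uM in 0.5% DMSO. FOXO3 mRNA by TaqMan qRT-PCR, normalized to ACTB/GAPDH/POLR2A; bidirectional fit versus DMSO.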

[3] = read-out: growth arrest and DNA damage 45 (GADD45B), GADD45B (gene 4616); assay: LTEA_HepaRG_GADD45B: Life Technologies and Expression Analysis (LTEA) Assay for growth arrest and DNA damage 45 (GADD45B) using HepaRG (AID 2283461)
In short: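 Values are bidirectional concentration-response fits against 0.5% DMSO controls. Underlying data: qRT-PCR mRNA levels in human HepaRG liver cells treated 48 h in serum-free induction medium, eight concentrations topping at 100 uM.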

[4] = read-out: ABC Transporter (ABCC3), ABCC3 (gene 8714); assay: LTEA_HepaRG_ABCC3: Life Technologies and Expression Analysis (LTEA) Assay for ABC Transporter (ABCC3) using HepaRG (AID 2283462)
In short: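 Differentiated HepaRG liver cells receive test chemicals at eight concentrations (max 100 uM) for 48 h. Expression of ABCC3 is quantified by qRT-PCR against ACTB, GAPDH and POLR2A, and activity is fitted in both directions against the DMSO control.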

[5] = read-out: ABC Transporter (ABCB11), ABCB11 (gene 8647); assay: LTEA_HepaRG_ABCB11: Life Technologies and Expression Analysis (LTEA) Assay for ABC Transporter (ABCB11) using HepaRG (AID 2283463)
In short: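 Differentiated human HepaRG cells in serum-free induction medium, dosed in duplicate for 48 h. Eight-point half-log series from 100 uM in 0.5% DMSO; ABCB11 mRNA by qRT-PCR, normalized to ACTB, GAPDH, POLR2A, fitted bidirectionally versus DMSO.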

[6] = read-out: ABC Transporter (ABCC2), ABCC2 (gene 1244); assay: LTEA_HepaRG_ABCC2: Life Technologies and Expression Analysis (LTEA) Assay for ABC Transporter (ABCC2) using HepaRG (AID 2283464)
In short: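 Gene expression of ABCC2 was determined by qRT-PCR in HepaRG cells exposed 48 h to chemicals (highest 100 uM, half-log dilutions). Activity was fitted in both directions relative to 0.5% DMSO vehicle.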

[7] = read-out: Broad substrate specificity ATP-binding cassette transporter ABCG2 (Homo sapiens) (UniProt Q9UNQ0); assay: LTEA_HepaRG_ABCG2: Life Technologies and Expression Analysis (LTEA) Assay for ABC Transporter (ABCG2) using HepaRG (AID 2283465)
In short: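 Differentiated HepaRG cells were exposed for 48 h in serum-free induction medium to 8 half-log concentrations, top 100 uM, in 0.5% DMSO. ABCG2 mRNA was measured by qRT-PCR, normalized to ACTB, GAPDH and POLR2A, with bidirectional fitting versus DMSO.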

[8] = read-out: ATP-citrate lyase (ACLY), ACLY (gene 47); assay: LTEA_HepaRG_ACLY: Life Technologies and Expression Analysis (LTEA) Assay for ATP-citrate lyase (ACLY) using HepaRG (AID 2283466)
In short: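 Differentiated HepaRG cells exposed 48 h in serum-free induction medium to eight half-log concentrations up to 100 uM in 0.5% DMSO, duplicates. Transcript measured by Fluidigm TaqMan qRT-PCR, normalized to ACTB, GAPDH, POLR2A; bidirectional fit versus DMSO.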

[9] = read-out: Alkaline Phosphatase, Placental (ALPP) gene, ALPP (gene 250); assay: LTEA_HepaRG_ALPP: Life Technologies and Expression Analysis (LTEA) Assay for Alkaline Phosphatase, Placental (ALPP) gene using HepaRG (AID 2283468)
In short: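 Expression of ALPP was quantified by qRT-PCR against three housekeeping genes in human HepaRG cultures treated for 48 h with an eight-point concentration series up to 100 uM. Activity in either direction was fitted relative to 0.5% DMSO.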

[10] = read-out: Bcl-2 (BAD) gene, BAD (gene 572); assay: LTEA_HepaRG_BAD: Life Technologies and Expression Analysis (LTEA) Assay for Bcl-2 (BAD) gene using HepaRG (AID 2283469)
In short: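 Differentiated HepaRG cells were exposed in duplicate in 0.5% DMSO for 48 h to eight-point half-log concentrations up to 100 uM. BAD mRNA was measured by Fluidigm TaqMan qRT-PCR, normalized to ACTB, GAPDH and POLR2A, and fitted bidirectionally against DMSO.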

[11] = read-out: Bcl-2 (BAX) gene, BAX (gene 581); assay: LTEA_HepaRG_BAX: Life Technologies and Expression Analysis (LTEA) Assay for Bcl-2 (BAX) gene using HepaRG (AID 2283470)
In short: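 Differentiated HepaRG cells exposed 48 h in serum-free induction medium, eight half-log concentrations from 100 uM, in duplicate, 0.5% DMSO vehicle. BAX mRNA by TaqMan qRT-PCR, normalised to ACTB, GAPDH and POLR2A.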

[12] = read-out: adenosine kinase (ADK) gene, ADK (gene 132); assay: LTEA_HepaRG_ADK: Life Technologies and Expression Analysis (LTEA) Assay for adenosine kinase (ADK) gene using HepaRG (AID 2283471)
In short: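 Following 48 h exposure of HepaRG cells in 0.5% DMSO (top concentration 100 uM, duplicate wells), ADK mRNA induction or suppression was measured by qRT-PCR, normalised to ACTB/GAPDH/POLR2A, and fitted bidirectionally relative to vehicle.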

[13] = read-out: Alpha-fetoprotein (AFP) gene, AFP (gene 174); assay: LTEA_HepaRG_AFP: Life Technologies and Expression Analysis (LTEA) Assay for Alpha-fetoprotein (AFP) gene using HepaRG (AID 2283472)
In short: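 Differentiated human HepaRG cells exposed 48 h in serum-free induction medium, 8-point half-log series from 100 uM in 0.5% DMSO, duplicate. AFP mRNA by qRT-PCR, normalized to ACTB, GAPDH, POLR2A; bidirectional fit vs DMSO.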

BCL2L11 (gene 10018) = assay: LTEA_HepaRG_BCL2L11: Life Technologies and Expression Analysis (LTEA) Assay for Bcl-2 (BCL2L11) gene using HepaRG (AID 2283473)
In short: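 Cells were plated, cultured 48 h, switched to serum-free induction medium, then dosed in duplicate for 48 h at eight half-log concentrations up to 100 uM. Lysates underwent RNA isolation and TaqMan qRT-PCR; gain or loss versus DMSO was fitted.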

[14] = read-out: Apolipoprotein A-V (APOA5) gene, APOA5 (gene 116519); assay: LTEA_HepaRG_APOA5: Life Technologies and Expression Analysis (LTEA) Assay for Apolipoprotein A-V (APOA5) gene using HepaRG (AID 2283474)
In short: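 Human liver HepaRG cells are treated 48 h with test chemicals (100 uM top, half-log dilutions, 0.5% DMSO). APOA5 mRNA induction or loss is measured by qRT-PCR relative to vehicle.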

[15] = read-out: Apoptosis regulator Bcl-2 (Homo sapiens) (UniProt P10415); assay: LTEA_HepaRG_BCL2: Life Technologies and Expression Analysis (LTEA) Assay for Bcl-2 gene using HepaRG (AID 2283475)
In short: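 Differentiated human HepaRG cells in serum-free induction medium exposed 48 h, in duplicate, to 8-point half-log series from 100 uM in 0.5% DMSO. BCL2 mRNA by qRT-PCR (TaqMan/Fluidigm), normalized to ACTB, GAPDH, POLR2A; bidirectional fit against DMSO.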

[16] = read-out: Bcl-2 (BID) gene, BID (gene 637); assay: LTEA_HepaRG_BID: Life Technologies and Expression Analysis (LTEA) Assay for Bcl-2 (BID) gene using HepaRG (AID 2283476)
In short: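 Gene expression by qRT-PCR in HepaRG cells after 48 h exposure, duplicate wells, eight half-log concentrations topping at 100 uM in 0.5% DMSO. Normalized to ACTB, GAPDH, POLR2A; bidirectional fitting relative to DMSO.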

[17] = read-out: Peroxisomal acyl-coenzyme A oxidase 1 (ACOX1) gene, ACOX1 (gene 51); assay: LTEA_HepaRG_ACOX1: Life Technologies and Expression Analysis (LTEA) Assay for Peroxisomal acyl-coenzyme A oxidase 1 (ACOX1) gene using HepaRG (AID 2283467)
In short: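 HepaRG cells, plated 48 h then switched to serum-free induction medium, were exposed in duplicate for 48 h to 8-point half-log concentrations up to 100 uM in 0.5% DMSO. ACOX1 mRNA was measured by qRT-PCR, normalized to ACTB/GAPDH/POLR2A, and fitted bidirectionally versus DMSO.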

[18] = read-out: ABC Transporter (ABCB1), ABCB1 (gene 5243); assay: LTEA_HepaRG_ABCB1: Life Technologies and Expression Analysis (LTEA) Assay for ABC Transporter (ABCB1) using HepaRG (AID 2283460)
In short: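 HepaRG cells exposed in duplicate for 48 h in serum-free induction medium to eight half-log concentrations up to 100 uM in 0.5% DMSO. ABCB1 mRNA quantified by qRT-PCR, normalised to ACTB, GAPDH and POLR2A; fitted bidirectionally versus DMSO.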

Measured: AC50

Broad substrate specificity ATP-binding cassette transporter ABCG2 (Homo sapiens), sequence (Q9UNQ0 whole entry, looked up): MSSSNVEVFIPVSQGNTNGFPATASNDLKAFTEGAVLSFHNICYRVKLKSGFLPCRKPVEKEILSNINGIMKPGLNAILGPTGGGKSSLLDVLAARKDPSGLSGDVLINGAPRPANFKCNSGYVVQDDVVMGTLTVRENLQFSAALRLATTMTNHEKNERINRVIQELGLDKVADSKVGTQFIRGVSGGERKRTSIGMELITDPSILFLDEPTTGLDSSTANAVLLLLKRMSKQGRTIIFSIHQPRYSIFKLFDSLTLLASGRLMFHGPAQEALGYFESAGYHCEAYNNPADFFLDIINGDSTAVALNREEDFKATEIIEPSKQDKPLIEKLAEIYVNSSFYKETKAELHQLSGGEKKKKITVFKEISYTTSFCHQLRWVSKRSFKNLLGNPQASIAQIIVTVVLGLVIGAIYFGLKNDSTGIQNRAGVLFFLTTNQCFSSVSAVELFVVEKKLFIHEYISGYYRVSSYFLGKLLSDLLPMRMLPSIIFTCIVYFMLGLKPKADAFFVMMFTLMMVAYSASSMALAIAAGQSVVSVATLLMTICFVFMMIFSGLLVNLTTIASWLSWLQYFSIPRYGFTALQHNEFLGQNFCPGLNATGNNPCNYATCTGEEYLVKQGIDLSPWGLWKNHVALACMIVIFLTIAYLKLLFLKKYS
Apoptosis regulator Bcl-2 (Homo sapiens), sequence (P10415 whole entry, looked up): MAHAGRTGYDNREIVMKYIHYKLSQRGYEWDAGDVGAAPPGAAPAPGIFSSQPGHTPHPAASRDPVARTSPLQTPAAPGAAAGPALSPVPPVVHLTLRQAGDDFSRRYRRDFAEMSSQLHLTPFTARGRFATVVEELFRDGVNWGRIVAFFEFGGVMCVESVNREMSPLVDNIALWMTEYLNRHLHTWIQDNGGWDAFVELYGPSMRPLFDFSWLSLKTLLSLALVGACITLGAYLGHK

COc1ccc(/C=C/S(=O)(=O)NC(=O)c2ccc(C)cc2Cl)cc1
active: [5] 79.3 µM
not listed: [17] | [18]
inactive: all other assays above

Cn1cnc([N+](=O)[O-])c1Sc1ncnc2nc[nH]c12
active: [2] 4.06 µM | [5] 11.2 µM | [11] 8.77 µM | [13] 5.38 µM | BCL2L11 (gene 10018) 7.34 µM | [14] 15.8 µM
not listed: [18]
inactive: all other assays above

C1N2CN3CN1CN(C2)C3
not listed: [10] | [15] | [17] | [18]
inactive: all other assays above

C1=CCCC=CCCC=CCC1
not listed: [1] | [17]
inactive: all other assays above

Cc1ccc(C)c(O)c1
not listed: [15] | [17] | [18]
inactive: all other assays above

Cc1c(-c2cccnc2)c2ccccc2n1CCCCC(=O)O
not listed: [1] | [15] | [17]
inactive: all other assays above

CCCCCCCCCCCCCCCO
not listed: [4] | [11] | [15] | [18]
inactive: all other assays above

CC(=O)OC[C@H]1O[C@@](COC(C)=O)(O[C@H]2O[C@H](COC(C)=O)[C@@H](OC(C)=O)[C@H](OC(C)=O)[C@H]2OC(C)=O)[C@@H](OC(C)=O)[C@@H]1OC(C)=O
not listed: [1]
inactive: all other assays above

O=C1CCC(N2C(=O)c3ccccc3C2=O)C(=O)N1 (stereo not drawn)
not listed: [10] | [17] | [18]
inactive: all other assays above

CC(C)CCCCCCCOC(=O)CCCCC(=O)OCCCCCCCC(C)C
not listed: [4] | [10] | [15] | [18]
inactive: all other assays above

CCOC(=O)c1ccc(C2CCC(NC[C@H](O)COc3ccc(O)c(NS(C)(=O)=O)c3)CC2)cc1 (stereo partly drawn)
active: [2] 8.31 µM | [9] 1.83 µM
not listed: [1] | [15] | [17]
inactive: all other assays above

Clc1nc(Cl)c(Cl)c(Cl)c1Cl
not listed: [4] | [10] | [18]
inactive: all other assays above

CCOCCOCCOCCO
not listed: [4] | [10] | [17] | [18]
inactive: all other assays above

O=C(CCCCCCCCc1cccnc1)N1CCC(C=C(c2ccccc2)c2ccccc2)CC1
inactive: [2] | [6] | [8] | [12] | [16]
active: [1] 26.9 µM | [3] 84.6 µM | [5] 14.3 µM | [7] 13.2 µM | [17] 50 µM | [9] 13.7 µM | [11] 30.9 µM | [13] 24.3 µM | BCL2L11 (gene 10018) 27.3 µM | [14] 29.6 µM | [15] 16.6 µM

CC(C)CCCCCCOC(=O)c1ccc(C(=O)OCCCCCCC(C)C)c(C(=O)OCCCCCCC(C)C)c1
not listed: [10] | [18]
inactive: all other assays above
